PubChem BioAssay (Tox21)
Where “and” joins values, the source holds several entries; their conditions need not be identical. Equal entries are not always repeated. Results filed as inconclusive are left out. Calls of active or inactive are those of the source. Unless noted, the call rests on the fitted dose curve.

How the values were obtained:
[1] = qHTS assay to identify small molecule antagonists of the peroxisome proliferator-activated receptor delta (PPARd) signaling pathway - cell viability counter screen (AID 743213; active means well fitted curve in the direction sought with a large enough effect in the repeat runs; an effect the other way counts as inactive or inconclusive; further: nearly all actives have a fitted effect of over 50% in size)
Method in brief: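 HEK293H cells with the PPARd UAS-bla reporter, co-treated 17 h at 37 C with compounds and L165041 (300 nM final), were lysed with CellTiter-Glo. Luminescence indicated viable cell content.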

[2] = target: Peroxisome proliferator-activated receptor delta (Homo sapiens) (UniProt Q03181); test: qHTS assay to identify small molecule antagonists of the peroxisome proliferator-activated receptor delta (PPARd) signaling pathway (AID 743215; active means well fitted inhibition curve with a large enough effect in the signal ratio in the repeat runs, not every such curve was filed as active; the % refers to the signal ratio;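 further: cells stimulated with agonist L165041 at 300 nM final during compound exposure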; further: potency means the concentration at half of the fitted maximal effect)
Chain of Peroxisome proliferator-activated receptor delta (Homo sapiens) (Q03181 whole entry, looked up): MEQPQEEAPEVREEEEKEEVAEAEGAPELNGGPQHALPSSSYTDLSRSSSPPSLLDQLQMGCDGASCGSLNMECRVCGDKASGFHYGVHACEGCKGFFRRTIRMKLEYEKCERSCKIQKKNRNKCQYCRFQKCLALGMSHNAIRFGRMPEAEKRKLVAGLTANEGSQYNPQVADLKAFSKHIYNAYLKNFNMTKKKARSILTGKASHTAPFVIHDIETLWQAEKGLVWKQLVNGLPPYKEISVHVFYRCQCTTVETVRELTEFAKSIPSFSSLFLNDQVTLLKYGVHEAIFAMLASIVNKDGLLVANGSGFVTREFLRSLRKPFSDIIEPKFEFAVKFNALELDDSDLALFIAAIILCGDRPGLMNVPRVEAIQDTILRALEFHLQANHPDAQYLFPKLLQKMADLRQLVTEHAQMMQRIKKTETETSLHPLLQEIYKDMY
Method in brief: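 Plated HEK293H PPARd-bla cells rested 5 h at 37 C and 5% CO2. Compound, then agonist L165041 at 300 nM final, was added; 17 h at 37 C followed. Substrate loading, 2 h room temperature, fluorescence measured.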

[3] = qHTS assay to identify small molecule agonists of the farnesoid-X-receptor (FXR) signaling pathway - cell viability counter screen (AID 743218; active means well fitted curve in the direction sought with a large enough effect in the repeat runs; an effect the other way counts as inactive or inconclusive; further: nearly all actives have a fitted effect of over 45% in size)
Method in brief: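 Viability of FXR-bla HEK 293T cells is measured by ATP-based CellTiter-Glo luminescence following 16 h compound treatment at 37 C and a prior 2 h room-temperature beta-lactamase substrate step.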

[4] = qHTS assay to identify small molecule antagonists of the farnesoid-X-receptor (FXR) signaling pathway - cell viability counter screen (AID 743221; active means well fitted cell-killing curve with a large enough effect in the repeat runs, not every such curve was filed as active; further: nearly all actives have a fitted effect of over 50% in size)
Method in brief: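 Quantitative HTS of the Tox21 10K library run in parallel with the beta-lactamase reporter read. HEK 293T cells carrying a UAS-driven bla reporter got compound and 50 uM CDCA (final) for 16 h; ATP-based luminescence followed.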

[5] = target: Vitamin D3 receptor (Homo sapiens) (UniProt P11473); test: qHTS assay to identify small molecule agonists of the vitamin D receptor (VDR) signaling pathway (AID 743222)
Chain of Vitamin D3 receptor (Homo sapiens) (P11473 whole entry, looked up): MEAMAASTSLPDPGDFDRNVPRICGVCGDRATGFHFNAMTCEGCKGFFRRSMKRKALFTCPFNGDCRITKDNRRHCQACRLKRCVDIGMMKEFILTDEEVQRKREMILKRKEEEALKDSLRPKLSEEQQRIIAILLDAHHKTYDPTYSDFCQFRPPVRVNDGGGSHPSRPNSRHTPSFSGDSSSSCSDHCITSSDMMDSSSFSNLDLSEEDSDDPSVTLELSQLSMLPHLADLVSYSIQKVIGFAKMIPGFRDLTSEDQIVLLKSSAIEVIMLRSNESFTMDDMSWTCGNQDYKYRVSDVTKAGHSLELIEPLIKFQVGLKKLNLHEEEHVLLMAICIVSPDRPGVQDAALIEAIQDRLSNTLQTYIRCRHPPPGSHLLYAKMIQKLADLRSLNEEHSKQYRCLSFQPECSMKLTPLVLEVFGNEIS
Method in brief: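 Fluorescence from cleaved LiveBLAzer B/G FRET substrate served as readout. VDR-bla cells had been treated 16 h at 37C with test compounds in DMSO, following a 4 h settling period, and substrate was loaded for 2 h at RT.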

[6] = target: Vitamin D3 receptor (Homo sapiens) (UniProt P11473); test: qHTS assay to identify small molecule antagonists of the vitamin D receptor (VDR) signaling pathway (AID 743223; active means well fitted inhibition curve with a large enough effect in the signal ratio in the repeat runs, not every such curve was filed as active; the % refers to the signal ratio)
Method in brief: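 Fluorescence from LiveBLAzer B/G FRET substrate, read after 2 h at room temperature, reflects beta-lactamase reporter activity in VDR-bla cells treated 16 h at 37C with compounds and agonist 1alpha,25-dihydroxyvitamin D3 (3 nM final).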

[7] = qHTS assay to identify small molecule agonists of the vitamin D receptor (VDR) signaling pathway - cell viability counter screen (AID 743224; active means well fitted curve in the direction sought with a large enough effect in the repeat runs; an effect the other way counts as inactive or inconclusive; further: series mostly up to about 63 µM; nearly all actives have a fitted effect of over 50% in size)
Method in brief: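 Compounds were pin-transferred onto VDR-bla cells plated 4 h earlier; following 16 h incubation at 37C, cell viability was quantified by CellTiter-Glo luminescence after 30 min at room temperature.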

[8] = qHTS assay to identify small molecule antagonists of the vitamin D receptor (VDR) signaling pathway - cell viability counter screen (AID 743225; active means well fitted curve in the direction sought with a large enough effect in the repeat runs; an effect the other way counts as inactive or inconclusive; further: nearly all actives have a fitted effect of over 50% in size)
Method in brief: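 Cells (VDR-UAS-bla HEK 293T) are plated, rested 4 h at 37C, dosed with compound and 3 nM final 1-alpha,25-dihydroxy vitamin D3, and incubated 16 h. Viability is taken from CellTiter-Glo luminescence in the reporter wells.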

[9] = qHTS assay to identify small molecule agonists of the NFkB signaling pathway (AID 1159509; active means well fitted curve in the direction sought with a large enough effect in the signal ratio in the repeat runs, not every such curve was filed as active; the % refers to the signal ratio; further: series mostly up to about 61 µM)
Method in brief: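 Agonist activity was read as beta-lactamase-driven FRET change (460 and 530 nm emission, 405 nm excitation) following 1.5 hr substrate loading at room temperature. Beforehand, ME-180 NFkB-bla reporter cells were treated with compounds for 5 hr at 37 C.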

[10] = qHTS assay to identify small molecule agonists of the NFkB signaling pathway - cell viability counter screen (AID 1159515); further: series mostly up to about 61 µM; nearly all actives have a fitted effect of over 55% in size
Method in brief: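 Parallel cytotoxicity counter screen in ME-180 cells carrying an NFkB-response-element beta-lactamase reporter, 2,000 cells/well. Compound exposure lasted 5 hr at 37 C, 5% CO2. Cell viability was quantified by CellTiter-Glo luminescence.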

[11] = qHTS assay to identify small molecule agonists of the endoplasmic reticulum stress response signaling pathway (AID 1159516; active means well fitted activation curve with a large enough effect in the signal ratio in the repeat runs, not every such curve was filed as active; the % refers to the signal ratio)
Method in brief: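 Using a HeLa line with an ESRE-driven beta-lactamase gene, agonist activity was measured by FRET substrate fluorescence (460 and 530 nm emission) after cells were treated with compounds for 5 hr at 37 C and 5% CO2.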

[12] = qHTS assay to identify small molecule agonists of the endoplasmic reticulum stress response signaling pathway - cell viability counter screen (AID 1159517)
Method in brief: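 Cpd-treated ESRE-bla HeLa (5 hr, 37 C) → LiveBLAzer 2 hr RT → CellTiter-Glo 30 min RT → luminescence.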

[13] = qHTS assay to identify small molecule antagonists of the retinoid-related orphan receptor gamma (ROR-gamma) signaling pathway - cell viability counter screen (AID 1159520; active means well fitted curve in the direction sought with a large enough effect in the repeat runs; an effect the other way counts as inactive or inconclusive; further: nearly all actives have a fitted effect of over 50% in size)
Method in brief: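 Tet-on ROR gamma CHO cells (1,000/well) were plated 4 hr, given compounds in DMSO for 2 hr at 37 C, then induced with 1 uM final doxycycline for 16 hr. Viability was read as ATP by CellTiter-Glo luminescence after 30 min.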

[14] = target: Nuclear receptor ROR-gamma (Homo sapiens) (UniProt P51449); test: qHTS assay to identify small molecule antagonists of the retinoid-related orphan receptor gamma (ROR-gamma) signaling pathway (AID 1159521; active means well fitted curve in the direction sought with a large enough effect in the repeat runs; an effect the other way counts as inactive or inconclusive; further: nearly all actives have a fitted effect of over 50% in size; further: potency means the concentration at half of the fitted maximal effect)
Method in brief: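 RORγ antagonism is scored from reduced reporter luminescence in Tet-on CHO cells. Induction used 1 uM final doxycycline hyclate for 16 h at 37 C, following a 2 h compound exposure.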

[15] = qHTS assay to identify small molecule agonists of the AP-1 signaling pathway - cell viability counter screen (AID 1159525); further: nearly all actives have a fitted effect of over 55% in size
Method in brief: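 Each titration point was normalised to DMSO and tetra n-octyl ammonium bromide controls. The read was Cell Titer Glo luminescence after 30 min at RT, following 5 h compound exposure of ME-180 AP-1-bla cells at 37 °C.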

[16] = qHTS assay to identify small molecule agonists of the AP-1 signaling pathway (AID 1159526)
[17] = target: Retinoic acid receptor RXR-alpha (Homo sapiens) (UniProt P19793); test: qHTS assay to identify small molecule agonists of the RXR signaling pathway (AID 1159527); further: nearly all actives have a fitted effect of over 35% in size; further: potency means the concentration at half of the fitted maximal effect
Chain of Retinoic acid receptor RXR-alpha (Homo sapiens) (P19793 whole entry, looked up): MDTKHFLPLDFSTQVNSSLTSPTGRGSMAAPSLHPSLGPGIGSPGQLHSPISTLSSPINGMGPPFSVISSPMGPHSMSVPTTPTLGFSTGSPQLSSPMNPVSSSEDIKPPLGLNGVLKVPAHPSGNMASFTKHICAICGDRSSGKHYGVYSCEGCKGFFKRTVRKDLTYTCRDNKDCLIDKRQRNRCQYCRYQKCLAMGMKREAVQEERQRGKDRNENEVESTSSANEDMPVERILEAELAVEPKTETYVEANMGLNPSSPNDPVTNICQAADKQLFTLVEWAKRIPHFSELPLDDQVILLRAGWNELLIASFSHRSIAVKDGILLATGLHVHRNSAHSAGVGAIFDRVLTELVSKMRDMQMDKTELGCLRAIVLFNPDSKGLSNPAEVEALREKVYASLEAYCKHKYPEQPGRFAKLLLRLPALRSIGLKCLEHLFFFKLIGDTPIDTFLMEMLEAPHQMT
Method in brief: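 qHTS of the Tox21 10K library in GeneBLAzer RXR-alpha HEK 293T cells carrying a beta-lactamase reporter […]; 16 hr treatment, 9-cis retinoic acid as agonist control, FRET read-out.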

[18] = target: Bile acid receptor (Homo sapiens) (UniProt Q96RI1); test: qHTS assay to identify small molecule antagonists of the farnesoid-X-receptor (FXR) signaling pathway (AID 743217; active means well fitted inhibition curve with a large enough effect in the signal ratio in the repeat runs, not every such curve was filed as active; the % refers to the signal ratio)
Chain of Bile acid receptor (Homo sapiens) (Q96RI1 whole entry, looked up): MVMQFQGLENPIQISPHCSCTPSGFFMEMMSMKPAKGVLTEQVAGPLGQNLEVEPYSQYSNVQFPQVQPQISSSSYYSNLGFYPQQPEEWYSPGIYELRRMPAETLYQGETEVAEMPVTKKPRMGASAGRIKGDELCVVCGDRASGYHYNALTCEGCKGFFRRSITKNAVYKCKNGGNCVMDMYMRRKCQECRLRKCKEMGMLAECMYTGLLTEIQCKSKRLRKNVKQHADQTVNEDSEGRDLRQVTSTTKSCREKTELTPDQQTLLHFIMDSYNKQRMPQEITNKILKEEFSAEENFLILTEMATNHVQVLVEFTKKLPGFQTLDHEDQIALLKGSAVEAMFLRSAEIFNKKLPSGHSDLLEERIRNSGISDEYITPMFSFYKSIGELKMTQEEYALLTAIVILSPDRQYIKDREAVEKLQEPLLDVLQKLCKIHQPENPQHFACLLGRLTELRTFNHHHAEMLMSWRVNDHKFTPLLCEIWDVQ
Method in brief: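 Screen of the Tox21 10K library in quantitative HTS format using FXR-UAS-bla HEK 293T reporter cells. Agonist chenodeoxycholic acid, 50 uM final, added with compounds; 16 h incubation at 37 °C; beta-lactamase FRET fluorescence measured.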

[19] = target: Bile acid receptor (Homo sapiens) (UniProt Q96RI1); test: qHTS assay to identify small molecule agonists of the farnesoid-X-receptor (FXR) signaling pathway (AID 743220; active means well fitted activation curve with a large enough effect in the signal ratio in the repeat runs, not every such curve was filed as active; the % refers to the signal ratio)
Method in brief: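 FXR-UAS-bla HEK 293T cells carrying a UAS-driven beta-lactamase reporter were plated for 5 h at 37C/5% CO2, then exposed to DMSO-dissolved Tox21 10K compounds for 16 h at 37C. A LiveBLAzer B/G FRET substrate was loaded for 2 h at room temperature before fluorescence reading.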

[20] = target: Peroxisome proliferator-activated receptor delta (Homo sapiens) (UniProt Q03181); test: qHTS assay to identify small molecule agonists of the peroxisome proliferator-activated receptor delta (PPARd) signaling pathway (AID 743212)
Method in brief: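 Cells expressing a UAS-driven beta-lactamase reporter (PPARd-bla HEK293H) were given test compounds after a 5 h settle and kept at 37 C. Reporter activity was then measured as FRET fluorescence using LiveBLAzer B/G substrate.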

Measured: Potency

O=C(O)CBr
inactive: [1] | [2] | [3] | [4] | [5] | [6] | [7] | [8] | [9] | [10] | [11] | [12] | [13] | [14] | [15] | [16] | [17]

COC[C@@H](NC(C)=O)C(=O)NCc1ccccc1
inactive: [1] | [2] | [3] | [4] | [5] | [7] | [8] | [9] | [10] | [11] | [12] | [13] | [14] | [15] | [16] | [17]

N[C@@H]1C[C@H]1c1ccccc1
inactive: [1] | [2] | [18] | [3] | [19] | [4] | [5] | [6] | [8] | [9] | [10] | [11] | [12] | [13] | [14] | [15] | [16] | [17]

CS(=O)(=O)Cl
inactive: [2] | [3] | [4] | [5] | [6] | [7] | [8] | [9] | [10] | [11] | [12] | [13] | [14] | [15] | [16] | [17]

CC(C)(C)c1cc(O)ccc1O
active: [2] 54.9 µM | [14] 13.7 µM and 24.3 µM
inactive: [18] | [3] | [19] | [4] | [7] | [8] | [9] | [10] | [11] | [12] | [13]

ClCCCCCCCl
inactive: [3] | [4] | [5] | [6] | [7] | [8] | [9] | [10] | [11] | [12] | [13] | [14] | [15] | [16] | [17]

ClCCCCl
inactive: [18] | [3] | [19] | [4] | [5] | [6] | [7] | [8] | [9] | [10] | [11] | [12] | [13] | [14] | [15] | [16] | [17]

CN(CCO)CCO
inactive: [2] | [18] | [19] | [4] | [5] | [6] | [7] | [8] | [9] | [10] | [11] | [12] | [13] | [14] | [15] | [16] | [17]

COC1=CC(=O)O[C@@H](/C=C/c2ccccc2)C1
inactive: [20] | [1] | [2] | [18] | [3] | [19] | [4] | [5] | [6] | [7] | [8] | [10] | [11] | [12] | [13] | [14] | [15] | [16] | [17]

COc1ccc(CN2CCNCC2)c(OC)c1OC
inactive: [20] | [1] | [2] | [18] | [3] | [19] | [4] | [7] | [8] | [10] | [11] | [12] | [13] | [14] | [15] | [16] | [17]

NNCc1ccccc1
active: [17] 22.3 µM
inactive: [2] | [18] | [3] | [19] | [4] | [7] | [9] | [10] | [11] | [12] | [13] | [14] | [15] | [16]

O=C(Cl)OCc1ccccc1
inactive: [3] | [4] | [7] | [8] | [9] | [10] | [11] | [12] | [13] | [14] | [15] | [16] | [17]

O=C(Cl)C(Cl)(Cl)Cl
inactive: [2] | [18] | [3] | [19] | [4] | [5] | [6] | [7] | [9] | [10] | [11] | [12] | [13] | [14] | [15] | [16] | [17]

CCN(CCO)CCn1c(Cc2ccccc2)nc2c1c(=O)n(C)c(=O)n2C
inactive: [18] | [19] | [4] | [7] | [8] | [9] | [10] | [11] | [12] | [13] | [14] | [15] | [16] | [17]

COc1cccc(C=O)c1
inactive: [3] | [4] | [5] | [7] | [8] | [9] | [10] | [11] | [12] | [13] | [14] | [15] | [16] | [17]

ClCCN1CCCC1
inactive: [2] | [3] | [4] | [5] | [6] | [7] | [8] | [9] | [10] | [11] | [12] | [13] | [14] | [15] | [16] | [17]

CCN1CCCC1CNC(=O)C(O)(c1ccccc1)c1ccccc1 (stereo not given)
inactive: [18] | [3] | [19] | [4] | [5] | [6] | [7] | [9] | [10] | [11] | [12] | [13] | [14] | [15] | [16] | [17]
